According to PubChem BioAssay (NCATS):
Where “and” joins values, the source holds several entries; their conditions need not be identical. Equal values may be shown once. Inconclusive results are not listed. Calls of active or inactive are those of the source. Calls come from the whole dose curve; as a rule, active = well fitted curve in the direction sought with a large enough effect; inconclusive = small, poorly fitted or top-dose-only effect, or another doubt; inactive = no such curve, though single readings can be large; an effect the other way counts as inactive or inconclusive.

Key:
NIH3T3 = experiment: qHTS assay to identify novel small-molecules to repurpose for Merkel cell carcinoma treatment (AID 1296009); settings: MCC and control cell lines, CellTiter-Glo viability, 72 h; at 44.8 µM (top of the series) unless noted; note: nearly all actives have a fitted effect of over 60% in size
How it was run: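 72 hr, 37 degree celsius; NPC 8-pt / MIPE 11-pt dose response; compound pinned in DMSO; CellTiter-Glo, 10 min RT, luminescence; normalized to no-cell and DMSO controls.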

C33A = experiment: Primary qHTS to identify gynecologic anti-cancer compounds using libraries of approved drugs and bioactive compounds (AID 1345084); settings: Gynecologic cancer cell panel viability, ATPlite luminescence, 48 h; series mostly up to 57.5 µM; note: % is set by controls: 0 for no effect and ±100 for the full control effect; nearly all actives have a fitted effect of over 55% in size
How it was run: (§1)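 Luminescence from the ATPlite ATP-monitoring reagent indicates viable cell number; lower signal means cytotoxicity. Cells received compound 16 h after seeding and were exposed for 48 h across five concentrations.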

CAOV3 = experiment: as above; settings: Gynecologic cancer cell panel viability, ATPlite luminescence, 48 h; series mostly up to 57.5 µM
How it was run: as §1

CASKI = experiment: as above; settings: Gynecologic cancer cell panel viability, ATPlite luminescence, 48 h; series mostly up to 57.5 µM
How it was run: as §1

Es-2 = experiment: as above; settings: Gynecologic cancer cell panel viability, ATPlite luminescence, 48 h; series mostly up to 57.5 µM
How it was run: as §1

HeLa = experiment: as above; settings: Gynecologic cancer cell panel viability, ATPlite luminescence, 48 h; series mostly up to 57.5 µM
How it was run: as §1

Hek293T = experiment: as above; settings: Gynecologic cancer cell panel viability, ATPlite luminescence, 48 h, control line for the selectivity index; series mostly up to 57.5 µM
How it was run: as §1

JEG-3 = experiment: as above; settings: Gynecologic cancer cell panel viability, ATPlite luminescence, 48 h; series mostly up to 57.5 µM
How it was run: as §1

OV90 = experiment: as above; settings: Gynecologic cancer cell panel viability, ATPlite luminescence, 48 h; series mostly up to 57.5 µM
How it was run: as §1

PA-1 = experiment: as above; settings: Gynecologic cancer cell panel viability, ATPlite luminescence, 48 h; series mostly up to 57.5 µM
How it was run: as §1

SKOV3 = experiment: as above; settings: Gynecologic cancer cell panel viability, ATPlite luminescence, 48 h; series mostly up to 57.5 µM
How it was run: as §1

Tov-21-G = experiment: as above; settings: Gynecologic cancer cell panel viability, ATPlite luminescence, 48 h; series mostly up to 57.5 µM
How it was run: as §1

Tov112D = experiment: as above; settings: Gynecologic cancer cell panel viability, ATPlite luminescence, 48 h; series mostly up to 57.5 µM
How it was run: as §1

[1] = Drug repurposing screens with cells derived from glioblastoma tumor samples (AID 1345199); settings: GBM patient neurospheres viability, ATP luminescence, 48 h; note: % is set by controls: 0 for no effect and ±100 for the full control effect; nearly all actives have a fitted effect of over 40% in size
How it was run: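 Four patient lines of CD133+ GBM neurospheres were screened at several concentrations; hits were retested in those lines plus three slower-growing GBM lines, using 48-hour treatment and ATP-based viability.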

CCC[C@@H]1C[C@@H](C(=O)N[C@@H]([C@H]2O[C@H](SC)[C@H](OP(=O)(O)O)[C@@H](O)[C@H]2O)[C@H](C)Cl)N(C)C1
inactive: outcome (NIH3T3) inactive [at 17.4 µM] | Potency (C33A) | Potency (CAOV3) | Potency (CASKI) | Potency (Es-2) | Potency (HeLa) | Potency (Hek293T) | Potency (JEG-3) | Potency (OV90) | Potency (PA-1) | Potency (SKOV3) | Potency (Tov-21-G) | Potency (Tov112D) | activity, negative = cell killing ([1]; at 45.9 µM (top of the series), tumour line B) -3.77% and -8.29% | activity, negative = cell killing ([1]; at 45.9 µM (top of the series), tumour line D) -15.4% and -22.6% | activity, negative = cell killing ([1]; at 46.1 µM (top of the series), tumour line C) -6.5% and -2.32%

COC1C2=C(COC2=O)C2(C)CCCC(C)(CO)C2C1OC(=O)c1ccccc1 (stereo not drawn)
inactive: outcome (NIH3T3) inactive [at 17.4 µM] | Potency (C33A) | Potency (CAOV3) | Potency (CASKI) | Potency (Es-2) | Potency (HeLa) | Potency (Hek293T) | Potency (JEG-3) | Potency (OV90) | Potency (PA-1) | Potency (SKOV3) | Potency (Tov-21-G) | Potency (Tov112D)

COc1cc(/C=C/CO)ccc1O[C@@H]1O[C@H](CO)[C@@H](O)[C@H](O)[C@H]1O
inactive: outcome (NIH3T3) | Potency (C33A) | Potency (CAOV3) | Potency (CASKI) | Potency (Es-2) | Potency (HeLa) | Potency (Hek293T) | Potency (JEG-3) | Potency (OV90) | Potency (PA-1) | Potency (Tov-21-G) | Potency (Tov112D)

COCC(=O)N1CCc2cc(-c3csc(NC(=O)c4cc(OC)cc(OC)c4)n3)ccc21
inactive: outcome (NIH3T3) | Potency (C33A) | Potency (CAOV3) | Potency (CASKI) | Potency (Es-2) | Potency (HeLa) | Potency (Hek293T) | Potency (JEG-3) | Potency (OV90) | Potency (PA-1) | Potency (Tov-21-G) | Potency (Tov112D)

COc1ccc2c(c1)O[C@H](O[C@@H]1O[C@H](CO)[C@@H](O)[C@H](O)[C@H]1O)C(=O)N2
inactive: outcome (NIH3T3) | Potency (C33A) | Potency (CAOV3) | Potency (CASKI) | Potency (Es-2) | Potency (HeLa) | Potency (Hek293T) | Potency (JEG-3) | Potency (OV90) | Potency (PA-1) | Potency (SKOV3) | Potency (Tov-21-G) | Potency (Tov112D)

C[C@]1(OC(=O)/C=C/c2ccccc2)C[C@H](O)[C@]2(O)C=CO[C@@H](O[C@@H]3O[C@H](CO)[C@@H](O)[C@H](O)[C@H]3O)C12 (stereo partly drawn)
inactive: outcome (NIH3T3) inactive [at 17.4 µM] | Potency (C33A) | Potency (CAOV3) | Potency (CASKI) | Potency (Es-2) | Potency (HeLa) | Potency (Hek293T) | Potency (JEG-3) | Potency (OV90) | Potency (PA-1) | Potency (SKOV3) | Potency (Tov-21-G) | Potency (Tov112D)

COc1ccc2cc(OCC3(C(=O)O)CN(C(=O)c4ccc(F)cc4)C3)ccc2c1
inactive: outcome (NIH3T3) | Potency (C33A) | Potency (CAOV3) | Potency (CASKI) | Potency (Es-2) | Potency (HeLa) | Potency (Hek293T) | Potency (JEG-3) | Potency (OV90) | Potency (PA-1) | Potency (Tov-21-G) | Potency (Tov112D)

C=CC(C)(CC/C=C(\C)CC/C=C(\C)CC(O)/C=C(\C)C(=O)O)O[C@@H]1O[C@H](CO)[C@@H](O)[C@H](O)[C@H]1O[C@@H]1O[C@H](CO)[C@@H](O)[C@H](O)[C@H]1O (stereo partly drawn)
inactive: outcome (NIH3T3) inactive [at 17.4 µM] | Potency (C33A) | Potency (CAOV3) | Potency (CASKI) | Potency (Es-2) | Potency (HeLa) | Potency (Hek293T) | Potency (JEG-3) | Potency (OV90) | Potency (PA-1) | Potency (SKOV3) | Potency (Tov-21-G) | Potency (Tov112D)

C[C@H]1[C@H](C)CC[C@]2(C(=O)O)CC[C@]3(C(=O)O)C(=CCC4[C@@]5(C)CC[C@H](O[C@@H]6O[C@H](C)[C@@H](O)[C@H](O)[C@H]6O)C(C)(C)C5CC[C@]43C)[C@H]12 (stereo partly drawn)
inactive: outcome (NIH3T3) inactive [at 17.4 µM] | Potency (C33A) | Potency (CAOV3) | Potency (CASKI) | Potency (Es-2) | Potency (HeLa) | Potency (Hek293T) | Potency (JEG-3) | Potency (OV90) | Potency (PA-1) | Potency (Tov-21-G) | Potency (Tov112D)

CC(=O)OC1C(O)CC(O[C@@H]2O[C@H](CO)[C@@H](O)[C@H](O)[C@H]2O)C2CCC3C(=O)OC(c4ccoc4)CC3(C)C21 (stereo partly drawn)
inactive: outcome (NIH3T3) inactive [at 17.4 µM] | Potency (C33A) | Potency (CAOV3) | Potency (CASKI) | Potency (Es-2) | Potency (HeLa) | Potency (Hek293T) | Potency (JEG-3) | Potency (OV90) | Potency (PA-1) | Potency (SKOV3) | Potency (Tov-21-G) | Potency (Tov112D)

O=C(NC[C@H](O)CN1CCc2ccccc2C1)c1cc(NC2COC2)ncn1
inactive: outcome (NIH3T3) | Potency (C33A) | Potency (CAOV3) | Potency (CASKI) | Potency (Es-2) | Potency (HeLa) | Potency (Hek293T) | Potency (JEG-3) | Potency (OV90) | Potency (PA-1) | Potency (SKOV3) | Potency (Tov-21-G) | Potency (Tov112D)

CCC(C)C(=O)O[C@@H]1[C@@H](O)[C@@H](O[C@H]2O[C@H](CO)[C@@H](O)[C@H](O)[C@H]2O)O[C@H](CO)[C@H]1O (stereo partly drawn)
inactive: outcome (NIH3T3) inactive [at 17.4 µM] | Potency (C33A) | Potency (CAOV3) | Potency (CASKI) | Potency (Es-2) | Potency (HeLa) | Potency (Hek293T) | Potency (JEG-3) | Potency (OV90) | Potency (PA-1) | Potency (Tov-21-G) | Potency (Tov112D)

COC(=O)C1C(c2ccc(O)cc2)C(C(=O)OC)C1c1ccc(O)cc1 (stereo not drawn)
inactive: outcome (NIH3T3) | Potency (C33A) | Potency (CAOV3) | Potency (CASKI) | Potency (Es-2) | Potency (HeLa) | Potency (Hek293T) | Potency (JEG-3) | Potency (OV90) | Potency (PA-1) | Potency (Tov-21-G) | Potency (Tov112D)

C=C(C)C1CC2(CO)C(=CC1=O)CCC(O)C2C (stereo not drawn)
inactive: outcome (NIH3T3) | Potency (C33A) | Potency (CAOV3) | Potency (CASKI) | Potency (Es-2) | Potency (HeLa) | Potency (Hek293T) | Potency (JEG-3) | Potency (OV90) | Potency (PA-1) | Potency (Tov-21-G) | Potency (Tov112D)
